# Laboratory results taken from PubChem BioAssay (Tox21).
# Values joined by “and” are separate entries in the source; they are usually repeats but may differ in a detail not shown here. Identical values can stand only once. Records with an inconclusive call do not appear. A call without a number means that no potency is given here. Some structures have more than one record in an assay (separate samples or runs), and their calls can disagree. Active and inactive are the calls of the source. Unless noted, the call rests on the fitted dose curve; in most records, active means well fitted curve in the direction sought with a large enough effect in the repeat runs; inconclusive means weak or mixed curves; inactive means no such curve, though single readings can be large; an effect the other way counts as inactive or inconclusive.
# Tests used:
# [1] = qHTS assay to identify aromatase inhibitors - cell viability counter screen (AID 743084);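 further: cells stimulated with testosterone during compound exposure; nearly all actives have a fitted effect of over 55% in size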; further: potency means the concentration at half of the fitted maximal effect
# [2] = biological target: Aryl hydrocarbon receptor (Homo sapiens) (UniProt P35869); assay: qHTS assay to identify small molecule that activate the aryl hydrocarbon receptor (AhR) signaling pathway (AID 743085); further: nearly all actives have a fitted effect of over 15% in size; further: potency means the concentration at half of the fitted maximal effect;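 on activation: HG2L7.5c1 human HepG2 liver cells with stably integrated DRE-driven firefly reporter; series mostly up to about 70 µM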
# Summary of the method: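 AhR agonist activity is inferred from enhanced light output of a DRE-controlled firefly luciferase reporter in HepG2 cells, measured with ONE-Glo following 24 h treatment at 37C.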
# [3] = qHTS assay to identify small molecule that activate the aryl hydrocarbon receptor (AhR) signaling pathway - cell viability counter screen (AID 743086); further: nearly all actives have a fitted effect of over 45% in size; further: potency means the concentration at half of the fitted maximal effect
# Summary of the method: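 Cytotoxicity counter screen: CellTiter-Fluor signal (30 min, 37 C) in 4000 HepG2 cells/well carrying the DRE-luciferase reporter, following 24 h compound exposure at 37 C.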
# [4] = biological target: Peroxisome proliferator-activated receptor gamma (Homo sapiens) (UniProt P37231); assay: qHTS assay to identify small molecule agonists of the peroxisome proliferator-activated receptor gamma (PPARg) signaling pathway (AID 743094; active means well fitted activation curve with a large enough effect in the signal ratio in the repeat runs, not every such curve was filed as active; the % refers to the signal ratio; further: potency means the concentration at half of the fitted maximal effect)
# Summary of the method: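 Cells from the PPARg UAS-bla HEK293H line are plated and incubated 5 h at 37C. Compounds in DMSO are pinned in and left 17 h at 37C. LiveBLAzer B/G substrate is then added for 1 h at room temperature before fluorescence is measured.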
# [5] = biological target: Peroxisome proliferator-activated receptor gamma (Homo sapiens) (UniProt P37231); assay: qHTS assay to identify small molecule antagonists of the peroxisome proliferator-activated receptor gamma (PPARg) signaling pathway (AID 743191; calls by dose curve; further: nearly all actives have a fitted effect of over 30% in size; further: potency means the concentration at half of the fitted maximal effect)
# Summary of the method: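 Beta-lactamase reporter under UAS control in HEK293H PPARg-bla cells; compound treatment 17 h at 37C. Read-out: fluorescence intensity after 1 h room-temperature incubation with LiveBLAzer B/G FRET substrate.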
# [6] = qHTS assay to identify small molecule antagonists of the peroxisome proliferator-activated receptor gamma (PPARg) signaling pathway - cell viability counter screen (AID 743194); conditions: Potency: co-treated with 50 nM rosiglitazone unless noted; further: nearly all actives have a fitted effect of over 55% in size; further: potency means the concentration at half of the fitted maximal effect
# Summary of the method: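 Viability was measured as CellTiter-Glo luminescence in GeneBLAzer PPARg UAS-bla HEK293H cells. These cells had been exposed 17 h at 37 C to compounds together with rosiglitazone at 50 nM final, with the beta-lactamase readout taken in the same wells.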
# [7] = qHTS assay for small molecule agonists of the antioxidant response element (ARE) signaling pathway (AID 743202; active means well fitted activation curve with a large enough effect in the signal ratio in the repeat runs, not every such curve was filed as active; the % refers to the signal ratio; further: potency means the concentration at half of the fitted maximal effect)
# Summary of the method: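 Beta-lactamase reporter activity, read as fluorescence intensity, reflects ARE/Nrf2 pathway induction in HepG2 cells after 16 h compound exposure at 37 C; substrate loading was 2 h at room temperature.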
# [8] = qHTS assay for small molecule agonists of the antioxidant response element (ARE) signaling pathway - cell viability counter screen (AID 743203; calls by dose curve; further: nearly all actives have a fitted effect of over 55% in size; further: potency means the concentration at half of the fitted maximal effect)
# Summary of the method: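 Cytotoxicity was tested in parallel with the ARE reporter screen. ARE-bla HepG2 cells were exposed to compounds for 16 hrs, and viability was taken from CellTiter-Glo luminescence.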
# [9] = qHTS assay for small molecule activators of the heat shock response signaling pathway - cell viability counter screen (AID 743209); further: nearly all actives have a fitted effect of over 50% in size; further: potency means the concentration at half of the fitted maximal effect
# Summary of the method: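 Cytotoxicity counter screen run in parallel with the HSE beta-lactamase reporter, using the same wells. HeLa HSE-bla cells received compound for 5 h at 37 C; ATP-based CellTiter-Glo luminescence was measured after 30 min at room temperature.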
# [10] = qHTS assay for small molecule activators of the heat shock response signaling pathway (AID 743210; active means well fitted activation curve with a large enough effect in the signal ratio in the repeat runs, with a control signal flat, not every such curve was filed as active; the % refers to the signal ratio;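 further: HeLa cells with beta-lactamase reporter driven by heat shock elements; series mostly up to about 63 µM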)
# Summary of the method: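 Fluorescence from a cleaved B/G FRET substrate (2.5 h, room temp) reports HSE-driven beta-lactamase in HeLa cells treated 5 h at 37 C with DMSO-dissolved compounds.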
# Aryl hydrocarbon receptor (Homo sapiens), sequence (P35869 whole entry, looked up): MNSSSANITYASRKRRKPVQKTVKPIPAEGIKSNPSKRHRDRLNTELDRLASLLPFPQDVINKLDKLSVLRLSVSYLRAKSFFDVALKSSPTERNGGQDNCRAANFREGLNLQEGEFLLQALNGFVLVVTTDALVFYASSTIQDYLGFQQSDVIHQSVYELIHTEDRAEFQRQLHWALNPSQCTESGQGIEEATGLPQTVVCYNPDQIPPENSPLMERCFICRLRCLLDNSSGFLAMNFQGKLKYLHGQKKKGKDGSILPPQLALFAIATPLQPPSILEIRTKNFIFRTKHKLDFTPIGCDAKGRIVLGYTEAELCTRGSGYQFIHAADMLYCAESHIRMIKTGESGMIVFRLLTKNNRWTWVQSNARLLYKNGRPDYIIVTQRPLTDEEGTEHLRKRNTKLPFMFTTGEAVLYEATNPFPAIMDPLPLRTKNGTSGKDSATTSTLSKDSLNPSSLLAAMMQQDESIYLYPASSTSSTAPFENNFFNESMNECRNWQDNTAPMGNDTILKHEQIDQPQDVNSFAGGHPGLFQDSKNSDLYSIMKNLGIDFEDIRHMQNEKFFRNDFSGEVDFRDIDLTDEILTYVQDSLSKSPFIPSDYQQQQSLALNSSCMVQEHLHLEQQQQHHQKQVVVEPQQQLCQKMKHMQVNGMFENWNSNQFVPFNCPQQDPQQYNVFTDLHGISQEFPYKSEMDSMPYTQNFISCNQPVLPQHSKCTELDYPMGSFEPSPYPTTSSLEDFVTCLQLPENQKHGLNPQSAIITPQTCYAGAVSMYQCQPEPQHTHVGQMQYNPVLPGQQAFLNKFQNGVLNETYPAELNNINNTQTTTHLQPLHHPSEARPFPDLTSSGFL
# Peroxisome proliferator-activated receptor gamma (Homo sapiens), sequence (P37231 whole entry, looked up): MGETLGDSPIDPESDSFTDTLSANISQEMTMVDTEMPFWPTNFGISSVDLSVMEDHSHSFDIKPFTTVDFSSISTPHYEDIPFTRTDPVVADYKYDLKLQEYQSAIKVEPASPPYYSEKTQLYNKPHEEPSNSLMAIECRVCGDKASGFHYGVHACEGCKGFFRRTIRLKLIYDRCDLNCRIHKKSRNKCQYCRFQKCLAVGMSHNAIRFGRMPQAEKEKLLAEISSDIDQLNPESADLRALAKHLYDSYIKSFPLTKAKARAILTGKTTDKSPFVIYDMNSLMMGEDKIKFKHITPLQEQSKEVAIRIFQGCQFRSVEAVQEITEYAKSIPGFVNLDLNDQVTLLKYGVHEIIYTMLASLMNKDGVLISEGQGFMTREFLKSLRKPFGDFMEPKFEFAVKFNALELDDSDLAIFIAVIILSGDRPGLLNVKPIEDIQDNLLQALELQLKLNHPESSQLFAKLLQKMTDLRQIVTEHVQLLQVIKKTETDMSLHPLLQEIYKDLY
Structure (SMILES),Potency [1],Potency [2],Potency [3],Potency [4],Potency [5],Potency [6],Potency [7],Potency [8],Potency [9],Potency [10]
N#CC(Br)Br,inactive,inactive,inactive,inactive,inactive,inactive,34.2 µM (active),inactive,inactive,–
COc1ccc(C=O)cc1,inactive,inactive,inactive,inactive,inactive,inactive,inactive,inactive,inactive,–
C=CCN(CC=C)C(=O)C(Cl)Cl,inactive,inactive,inactive,inactive,inactive,inactive,inactive,inactive,inactive,–
CCN(CC)C(=O)SCc1ccc(Cl)cc1,inactive,inactive,inactive,inactive,inactive,inactive,inactive,inactive,inactive,inactive
CC(O)CCO (stereo not drawn),inactive,inactive,inactive,inactive,inactive,inactive,inactive,inactive,inactive,inactive
OCC(O)CO,inactive,inactive,inactive,inactive,inactive,inactive,inactive,inactive,inactive,–
CCCCC(CC)COC(=O)c1ccc(C(=O)OCC(CC)CCCC)c(C(=O)OCC(CC)CCCC)c1 (stereo not drawn),inactive,inactive,inactive,inactive,inactive,inactive,inactive,inactive,inactive,–
CCCCCc1cc(O)cc(O)c1,inactive,61.4 µM (active),inactive,inactive,24.7 µM (active),inactive,48.8 µM (active) and 48.6 µM (active),inactive,inactive,inactive
Nc1c(Cl)cc([N+](=O)[O-])cc1Cl,inactive,inactive,inactive,inactive,inactive,inactive,inactive,inactive,inactive,–
Nn1cnnc1,inactive,inactive,inactive,inactive,inactive,inactive,inactive,inactive,inactive,inactive
CCCCCCOC(=O)c1ccccc1C(=O)OCCCCCC,inactive,inactive,inactive,inactive,inactive,inactive,inactive,inactive,inactive,–
CCN(N=O)C(N)=O,inactive,inactive,inactive,inactive,inactive,inactive,inactive,inactive,inactive,–
O=C(NC(=O)c1c(F)cccc1F)Nc1ccc(Cl)cc1,inactive,97.1 nM (active) and 611 nM (active),inactive,inactive,inactive,inactive,inactive,inactive,inactive,inactive
Cc1cccc(N)c1N,inactive,11.8 µM (active) and 43.3 µM (active),inactive,inactive,inactive,inactive,9.36 µM (active) and 17.2 µM (active),inactive,inactive,–
O=P(O)(O)CCCl,inactive,inactive,inactive,inactive,inactive,inactive,inactive,inactive,inactive,inactive
CCOP(=S)(OCC)O/N=C(\C#N)c1ccccc1,inactive,10.6 µM (active) and 21.7 µM (active),inactive,inactive,inactive,inactive,inactive,inactive,inactive,–
c1nc[nH]n1,inactive,inactive,inactive,inactive,inactive,inactive,inactive,inactive,inactive,inactive
NCc1cccnc1,inactive,inactive,inactive,inactive,inactive,inactive,inactive,inactive,inactive,–

Structure (SMILES),Potency [1],Potency [2],Potency [3],Potency [4],Potency [5],Potency [6],Potency [7],Potency [8],Potency [9],Potency [10]
Oc1ccc(-c2ccccc2)cc1,inactive,inactive,inactive,inactive,30.5 µM (active),inactive,53.8 µM (active) and 21.7 µM (active),inactive,inactive,–
CCC(C)(C)c1ccc(O)cc1,inactive,inactive,inactive,inactive,inactive,inactive,inactive,inactive,inactive,inactive
CCCCCCCCOC(=O)c1ccccc1C(=O)OCCCCCCCC,inactive,inactive,inactive,inactive and 54.8 µM (active),inactive,inactive,inactive,inactive,inactive,–
CNC(=O)N(C)c1nnc(C(C)(C)C)s1,inactive,inactive,inactive,inactive,inactive,inactive,inactive,inactive,inactive,–
Cc1cc(Cl)ccc1OCCCC(=O)O,inactive,inactive,inactive,inactive,inactive,inactive,inactive,inactive,inactive,inactive
CN(C)C(=O)Nc1ccc(Cl)cc1,inactive,inactive,inactive,inactive,inactive,inactive,inactive,inactive,inactive,inactive
CCC(CC)Nc1c([N+](=O)[O-])cc(C)c(C)c1[N+](=O)[O-],inactive,inactive,inactive,inactive,inactive,inactive,inactive,inactive,inactive,–
c1ccc(N=Nc2ccccc2)cc1,inactive,inactive,inactive,inactive,inactive,inactive,inactive,inactive,inactive,inactive
C=C(C)[C@H]1Cc2c(ccc3c2O[C@@H]2COc4cc(OC)c(OC)cc4[C@@H]2C3=O)O1,34.8 µM (active) and 34.4 µM (active),inactive,inactive and 39.1 µM (active) and 21.7 µM (active),inactive,13.3 µM (active),inactive,0.0077 µM (active),15.6 µM (active) and 3.86 µM (active) and 3.76 µM (active),inactive,inactive
C=C(C)C(=O)OCC1CO1 (stereo not drawn),inactive,inactive,inactive,inactive,inactive,inactive,inactive,inactive,inactive,inactive
CC(C)C(=O)OCC(C)(C)C(OC(=O)C(C)C)C(C)C (stereo not drawn),inactive,inactive,inactive,inactive,inactive,35 µM [setting not given] (active),inactive,inactive,24.8 µM (active) and inactive,–
CC(C)NC(C)C,inactive,inactive,inactive,inactive,inactive,inactive,inactive,inactive,inactive,–
CCC(C)c1cc([N+](=O)[O-])cc([N+](=O)[O-])c1O (stereo not drawn),inactive and 27.3 µM (active),inactive,inactive and 13.7 µM (active),inactive,inactive,inactive,inactive and 611 nM (active),inactive and 969 nM (active),inactive,–
Oc1cc(Cl)ccc1Cl,inactive,inactive,inactive,inactive,inactive,inactive,inactive,inactive,inactive,inactive
O=[N+]([O-])c1cccc2ccccc12,inactive,inactive,inactive,inactive,inactive,inactive,inactive,inactive,inactive,–
COP(=O)(OC)OC,inactive,inactive,inactive,inactive,inactive,inactive,inactive,inactive,inactive,–
CCCCC(CC)COC(=O)Cl (stereo not drawn),inactive,inactive,inactive,inactive,inactive,inactive,inactive,inactive,inactive,–
NNC(N)=S,28.4 µM (active) and inactive,inactive and 19.3 µM (active),inactive,inactive,inactive,inactive,inactive,inactive,40.4 µM (active) and inactive,–
